Assay results published in PubChem BioAssay (NCATS).
Inconclusive results are not listed. A call without a number means that no potency is given here. A number with no mark means an inactive call. Calls of active or inactive are those of the source. Calls come from the whole dose curve; as a rule, active = well fitted cell-killing curve with a large enough effect; inconclusive = small, poorly fitted or top-dose-only effect, or effect the other way; inactive = flat fitted curve, though single readings scatter.

System: OV90
Experiment: Primary qHTS to identify gynecologic anti-cancer compounds using libraries of approved drugs and bioactive compounds (AID 1345084); note: nearly all actives have a fitted effect of over 55% in size
Conditions: Gynecologic cancer cell panel viability, ATPlite luminescence, 48 h; series mostly up to 57.5 µM
In short: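 ATP-based viability (ATPlite), 1,000 cells/well, 16 h pre-incubation, 48 h compound at 37 C, 5% CO2, 15 min RT before read.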

Row | SMILES | Potency | activity change, negative = cytotoxicity
1 | NC(Cc1c[nH]c2ccccc12)C(=O)NC(CCC(=O)O)C(=O)O (stereo not drawn) | inactive | 
2 | C[C@@H]1O[C@@H](O[C@H]2[C@H](OC(=O)[C@]34CCC(C)(C)C[C@H]3C3=CCC5[C@@]6(C)C[C@H](O)[C@H](O[C@@H]7O[C@H](CO)[C@@H](O[C@@H]8O[C@H](CO)[C@@H](O)[C@H](O)[C@H]8O)[C@H](O)[C@H]7O)[C@@](C)(CO)C6[C@H](O)C[C@@]5(C)[C@]3(C)C[C@H]4O)OC[C@H](O)[C@@H]2O)[C@H](O)[C@H](O)[C@H]1O[C@@H]1OC[C@@H](O)[C@H](O[C@@H]2OC[C@](O)(CO)[C@H]2O)[C@H]1O (stereo partly drawn) |  | 4.05% [at 6.55 µM]
3 | CC(C)C1=CC2=CCC3[C@](C)(CCC[C@@]3(C)C(=O)O)C2CC1=O (stereo partly drawn) | inactive | 
4 | CC1(C)CC[C@]2(C(=O)O[C@@H]3O[C@H](CO)[C@@H](O)[C@H](O)[C@H]3O)CC[C@]3(C)C(=CCC4[C@@]5(C)C[C@@H](O)[C@H](O)[C@@](C)(CO)C5CC[C@]43C)C2C1 (stereo partly drawn) | inactive | 
5 | COc1ccc([C@H]2Cc3cccc(O)c3C(=O)O2)cc1 | inactive | 
6 | O=C(O)C[C@@H](NC(=O)c1cc(-c2ccc(-c3ccncc3)cc2)cs1)c1ccccc1 | inactive | 
7 | C[C@@H]1CC[C@]2(C(=O)O)CC[C@]3(C)C(=CCC4[C@]5(C)C(CC[C@]43C)C(C)(C)[C@@H](O)[C@H](O)[C@@H]5O)C2[C@]1(C)O (stereo partly drawn) | inactive | 
8 | CCC(=O)NS(=O)(=O)c1ccc(-c2c(-c3ccccc3)noc2C)cc1 | inactive | 
9 | CC(C)(C)c1cc(CN2CCN(CC(O)c3ccc(Cl)cc3)CC2)cc(C(C)(C)C)c1O (stereo not drawn) | inactive | 
10 | CCOc1nc2cccc(C(=O)O)c2n1Cc1ccc(-c2ccccc2-c2noc(=O)[nH]2)cc1 | inactive | 
11 | CC1(O)CCC2C(C(=O)O)=COC(OC3OC(CO)C(O)C(O)C3OC(=O)/C=C/c3ccc(O)cc3)C21 (stereo not drawn) | inactive | 
12 | COc1c2c(c(C)c3c1C(=O)OC3)O[C@@]1(C)C[C@@H](O)[C@]34O[C@](OC)(CC[C@]3(C)[C@H]1C2)OC4(C)C | inactive | 
13 | CN1Cc2c(N)cccc2C(c2ccccc2)C1 (stereo not drawn) | inactive | 
14 | COC(=O)CC1(O)C(=O)Nc2ccccc21 (stereo not drawn) | inactive | 
15 | CC1=C2[C@@H]([C@H](C)CC[C@H]2/C=C(\C)C(=O)O)[C@H](O)C1 | inactive | 
16 | C[C@]12C=CC(=O)C=C1CC[C@@H]1[C@@H]2[C@@H](O)C[C@@]2(C)[C@H]1CC[C@]2(O)C(=O)COC(=O)CCC(=O)O | inactive | 
17 | O=C(/C=C/c1ccc(O)cc1)OC[C@]12O[C@H]1[C@@H](O)[C@@H]1C=CO[C@@H](O[C@@H]3O[C@H](CO)[C@@H](O)[C@H](O)[C@H]3O)[C@@H]12 | inactive | 
18 | CC(=O)OCC(=O)O[C@@H]1[C@H]2[C@@H](OC(=O)c3ccccc3)[C@@H](C)C[C@]2(O)[C@H](OC(C)=O)C2(C)[C@H]3CC(C)(C)C(=O)[C@@H]3CC1(OC(C)=O)[C@@H]2OC(C)=O (stereo partly drawn) | inactive | 
19 | CN1C(=O)c2ccccc2-n2c(nc3ccccc3c2=O)[C@@]12O[C@H]2c1ccccc1 | inactive | 
20 | C#Cc1cnc2[nH]c(=O)n(C(CC)CC)c2n1 | inactive | 
21 | CCNC(=O)[C@H]1O[C@H](n2cnc3c(NCC(c4ccccc4)c4ccccc4)nc(C(=O)NCCNC(=O)NC4CCN(c5ccccn5)CC4)nc32)[C@H](O)[C@@H]1O | inactive | 
22 | C=C[C@H]1[C@H](O[C@@H]2O[C@H](CO)[C@@H](O)[C@H](O)[C@H]2O)OC=C2C(=O)OCC[C@]21O | inactive | 
23 | Nc1c(Br)cc(Br)cc1CNC1CCC(O)CC1 (stereo not drawn) | inactive | 
24 | CCC(C)/C=C(C)/C=C/C1=CC2=C(Cl)C(=O)C(C)(OC(C)=O)C(=O)C2=CN1C1CCCCN(C(CCC(N)=O)C(=O)O)C1=O (stereo not drawn) | inactive | 
25 | CCC[C@@H]1C[C@@H](C(=O)N[C@@H]([C@H]2O[C@H](SC)[C@H](OP(=O)(O)O)[C@@H](O)[C@H]2O)[C@H](C)Cl)N(C)C1 | inactive | 
26 | COc1cc([C@H]2OC[C@@H]3[C@@H](c4ccc(O[C@@H]5O[C@H](CO)[C@@H](O)[C@H](O)[C@H]5O)c(OC)c4)OC[C@]23O)ccc1O | inactive | 
27 | COCCN(C)Cc1ccc2nc3sc(C(=O)N(C)C4CCCCC4)cn3c2c1 | inactive | 
28 | CCC(=O)O[C@]1(C(=O)CCl)[C@@H](C)C[C@H]2[C@@H]3C[C@H](F)C4=CC(=O)C=C[C@]4(C)[C@@]3(F)[C@@H](O)C[C@@]21C | inactive | 
